Each structure is given as a SMILES string. ± gives the uncertainty stated by the source.

In this assay the test system is Caenorhabditis elegans N2 (wild type). Nature of the assay: animals with crystals or spheres in anterior pharynx; higher = more object (crystal/sphere) accumulation. The following applies: 30 µM; 48 h; genotype: wild type N2; stage: L1 start. Here is the method: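 Synchronized wild-type (N2) C. elegans L1 larvae (50 per well) were incubated in liquid NGM with E. coli HB101 and 30 uM of each wactive for 48 h. Live worms were scored by DIC and polarized-light microscopy for birefringent crystals or non-birefringent spheres in the anterior pharynx. At least 3 biological replicates were run with at least 20 worms each; the value is the mean % of animals carrying objects.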
With `Cc1ccccc1C(=O)NCCc1ccccc1` [wact-406], the animals was 0%.

Turning to `Clc1ccc(-c2cn3ccsc3n2)cc1` [wact-1], the animals is 0%.

`COc1ccccc1CNC(=O)c1ccccc1I` [wact-402] came in with an animals of 0%.

The molecule `c1ccc(CSc2nnc(-c3ccccc3)o2)cc1` [wact-38] showed an animals of 95.5 ± 3%.

For the molecule `CCCc1nc(-c2ccc(-c3ccc(F)cc3)cc2)no1` [wact-390], the animals turned out to be 88.33 ± 0.88%.

Molecule `O=[N+]([O-])c1ccc(CSc2ccc(Cl)cc2)cc1` [wact-3] registered an animals of 52.6 ± 13%.

`O=C1CC(N2CCN(c3ccc([N+](=O)[O-])cc3)CC2)C(=O)N1c1ccccc1F` (stereo not drawn) [wact-56]: the animals came to 0%.

In turn, `O=[N+]([O-])c1ccc(N2CCN(CC3CC4C=CC3C4)CC2)cc1` (stereo not drawn) [wact-46] had an animals of 0%.

The molecule `c1ccc2nc(-c3nc4ccccc4o3)ccc2c1` [wact-40] came in with an animals of 12.5 ± 2.8%.

Take `Cc1ccc(-c2cnc(-c3ccncc3)o2)cc1` [wact-23]: the animals came out at 0%.

Take `C=CCSc1nnc(-c2ccc(Cl)cc2Cl)o1` [wact-5]: the animals worked out at 0%.

Regarding `CCOc1ccc(-c2cnc3ccccc3n2)cc1` [wact-24], the animals was found to be 69.5 ± 6.4%.

Take `O=[N+]([O-])c1ccc(-n2ccc3ccccc32)cc1` [wact-213]: the animals is 40.3 ± 22%.

The molecule `Fc1ccc(-c2cn3ccsc3n2)cc1` [wact-433] displayed an animals of 0%.

Turning to `O=C(Nc1cccc(Cl)c1)N1CCN(c2ccc([N+](=O)[O-])cc2)CC1` [wact-31], the animals came to 0%.

In turn, `Brc1ccc(-c2nnc(-c3ccccc3)o2)cc1` [wact-425] had an animals of 34.5 ± 9.2%.

On to `O=C(NCCCCc1ccccc1)c1ccccc1F` [wact-400], for which the animals came to 0%.

The molecule `c1ccc(-c2noc(-c3cccs3)n2)cc1` [wact-7] gave an animals of 0%.

On to `COc1ccc(C=Cc2ccccn2)cc1` [wact-622], for which the animals was 0%.

The molecule `CCC1CCC(N2CCN(c3ccc([N+](=O)[O-])cc3)CC2)CC1` (stereo not drawn) [wact-6] displayed an animals of 3.24 ± 3%.

Consider `O=C(c1ccc(Br)cc1)N1CCN(c2ccc([N+](=O)[O-])cc2)CC1` [wact-381], for which the animals is 99.5 ± 0.5%.

Molecule `c1csc(-c2cnc3ccccc3n2)c1` [wact-21] had an animals of 0%.

For `Ic1cccc(-c2nnc(-c3ccccc3)o2)c1` [wact-51], the animals was found to be 51.5 ± 14%.

Molecule `O=[N+]([O-])c1ccc(N2CCN(CC3CCCCC3)CC2)cc1` [wact-45] had an animals of 0%.

Molecule `CCSc1nnc(-c2ccc(Cl)cc2Cl)o1` [wact-4] yielded an animals of 0%.

In turn, `O=C(Nc1ccc(I)cc1)c1ccco1` [wact-27] showed an animals of 10 ± 8.3%.

In turn, `O=C(Nc1ccc(-c2nc3ccccc3s2)cc1)c1ccccc1F` [wact-415] yielded an animals of 100%.

Take `O=[N+]([O-])c1ccc(N2CCN(CC3CC=CCC3)CC2)cc1` (stereo not drawn) [wact-47]: the animals is 0%.

Values taken from the supplement of paper PMC6718421.
